From PubChem BioAssay (Tox21)
Values joined by “and” are separate entries in the source; they are usually repeats but may differ in a detail not shown here. Identical values can stand only once. Inconclusive results are not listed. Active and inactive are the calls of the source. Calls follow the shape of the dose curve; as a rule, active = well fitted cell-killing curve with a large enough effect in the repeat runs; inconclusive = weak or mixed curves, or effect the other way; inactive = no such curve, though single readings can be large or run the other way.

Experiment: qHTS assay to identify small molecule antagonists of the vitamin D receptor (VDR) signaling pathway - cell viability counter screen (AID 743225); also: nearly all actives have a fitted effect of over 50% in size
Conditions: VDR-bla HEK293T viability, CellTiter-Glo luminescence, 16 h; series mostly up to 61 µM; viability change, negative = cytotoxic: at the top concentration
Excerpt: U.S. Tox21 Program National Center for Advancing Translational Sciences [NCATS] NIH Chemical Genomics Center [NCGC] U.S. Environmental Protection Agency [EPA] National Institutes of Environmental Health Sciences [NIEHS] National Toxicology Program [NTP] U.S. Food and Drug Administration [FDA] Tox21 Assay Overview: The vitamin D receptor (VDR), a member of nuclear hormone receptor superfamily, plays a critical role in calcium homeostasis and bone metabolism. It is also involved in cell differentiation and growth, and thrombogenicity. To identify the compounds that inhibit VDR signaling, the VDR-UAS-bla HEK 293T cell line (Invitrogen, Carlsbad, CA, USA) containing a beta-lactamase reporter gene under the control of an upstream activator sequence (UAS) was used to screen the Tox21 10K compound library. The cytotoxicity of the Tox21 compound library against the VDR-bla cell line was tested in parallel by measuring the cell viability using CellTiter-Glo assay (Promega, Madison, WI) in the same wells.
Tox21 Assay Protocol Summary: VDR-bla cells were dispensed at 2,000 cells/5 uL of assay medium per well into black wall/clear-bottom 1536-well plates using a Multidrop Combi (Thermo Fisher Scientific, Waltham, MA) dispenser. After the assay plates were incubated at a 37C and 5% CO2 for 4 h, 23 nL of compounds dissolved in DMSO, positive controls or DMSO only was transferred to the assay plate by a Pintool station (Kalypsys, San Diego, CA), followed by addition of 1 uL of 1-alpha, 25-Dihydroxy Vitamin D3 (3 nM, final concentration in the wells) using a Bioraptr Flying Reagent Dispenser (FRD) workstation (Beckman Coulter, Indianapolis, IN). The plates were incubated at 37C and 5% CO2 for 16 h, and then 1 uL of LiveBLAzerTM B/G FRET substrate was added using a Bioraptr FRD. The plates were incubated at room temperature for 2 h and fluorescence intensity was measured by an Envision plate reader (PerkinElmer, Shelton, CT). For cell viability readout that measures cytotoxicity, 3 ul/well of CellTiter-Glo reagent was added into the assay plates using a Bioraptr FRD. After 30 min incubation at room temperature, the luminescence intensity in the plates was measured using a ViewLux plate reader (PerkinElmer).
% is scaled to controls: 0 for no effect and ±100 for the full control effect; potency is read from the fitted curve at half-maximal effect.

Row | SMILES | viability change, negative = cytotoxic | Potency
1 | Nc1ccc(Cl)cc1C(=O)c1ccccc1F | -9.75% (inactive) | –
2 | CCN1CCC2(CC1)COc1cc3c(cc12)N(C(=O)c1ccc(-c2ccc(-c4nnc(C)o4)cc2C)cc1)CC3 | – | 20.2 µM (active)
3 | O=C1C2(Cl)C3(Cl)C4(Cl)C(Cl)(Cl)C5(Cl)C3(Cl)C1(Cl)C5(Cl)C24Cl (stereo not given) | – | 48.2 µM (active) and 46.9 µM (active)
4 | CN(C)C(=S)SSC(=S)N(C)C | – | 27.2 µM (active) and 24.5 µM (active)
5 | O=C(Cl)c1ccccc1F | 5.08% (inactive) | –
6 | O.O.O.O.O.O.O.O=S(=O)([O-])[O-].[Co+2] | -16.9% [at 78.8 µM] (inactive) | –
7 | CCCN | 0.295% [at 78.8 µM] (inactive) | –
8 | O=[N+]([O-])c1ccc(Cl)c(Cl)c1Cl | 1.13% (inactive) | –
9 | CC1CCCC1 | -0.25% (inactive) | –
10 | Cc1nn(-c2cc(NS(C)(=O)=O)c(Cl)cc2Cl)c(=O)n1C(F)F | 12.3% (inactive) | –
11 | CC(O)C(=O)[O][Hg][c]1ccccc1 (stereo not given) | – | 1.74 µM (active)
12 | CC(=O)[O][Sn]([c]1ccccc1)([c]1ccccc1)[c]1ccccc1 | – | 0.219 µM (active)
13 | ClC1(Cl)C2(Cl)C3(Cl)C4(Cl)C(Cl)(Cl)C5(Cl)C3(Cl)C1(Cl)C5(Cl)C24Cl (stereo not given) | -0.715% (inactive) | –
14 | C=CC(=O)[O][Sn]([CH2]CCC)([CH2]CCC)[CH2]CCC | – | 3.09 µM (active)
15 | Cc1ccn2nc(S(=O)(=O)Nc3c(F)cccc3F)nc2n1 | 2.04% (inactive) | –
16 | CCOC(=O)CCN(SN(C)C(=O)Oc1cccc2c1OC(C)(C)C2)C(C)C | -15.3% (inactive) | –
17 | CCCCCCCc1ccc(O)cc1 | -26.8% (inactive) | –
18 | COc1ccc2c(c1OC)C(=O)O[C@@H]2[C@H]1c2cc3c(cc2CCN1C)OCO3 | -3.2% (inactive) | –
19 | CSC(C)(C)/C=N/O | 20.7% (inactive) | –
20 | CC[C@]1(O)CC[C@H]2[C@@H]3CCC4=CCCC[C@@H]4[C@H]3CC[C@@]21C | -13.8% (inactive) | –

Row | SMILES | viability change, negative = cytotoxic | Potency
21 | [O]=[Cr][O][Cr]=[O] | 3.63% [at 78.8 µM] (inactive) | –
22 | C[N+]1(C)[C@@H]2CC[C@H]1CC(OC(=O)C(CO)c1ccccc1)C2 (stereo not given in full) | 1.07% (inactive) | –
23 | C#CC1(O)CCCCC1 | -5.62% (inactive) | –
24 | [Cl-].[Cl-].[Sn+2] | -3.75% (inactive) | –
25 | C=CC(=C)C | -5.51% (inactive) | –
26 | COC(=O)c1cc(Oc2ccc(Cl)cc2Cl)ccc1[N+](=O)[O-] | 3.42% (inactive) | –
27 | ClSC(Cl)(Cl)Cl | 0% (inactive) | –
28 | CC1CN1 (stereo not given) | 6.22% (inactive) | –
29 | CC(Cc1ccccc1)N(C)Cc1ccco1 (stereo not given) | 1.9% (inactive) | –
30 | CC(Cl)CCl (stereo not given) | 13.5% (inactive) | –
31 | CCN(CC)Cc1nccn1-c1ccc([N+](=O)[O-])cc1C(=O)c1ccccc1Cl | 3.65% (inactive) | –
32 | CNC(=O)Oc1cc(C)cc(C(C)C)c1 | -1.49% (inactive) | –
33 | [Cl][Hg][c]1ccccc1 | – | 0.692 µM (active)
34 | OCC(Br)CBr (stereo not given) | 5.46% [at 78.8 µM] (inactive) | –
35 | Brc1ccc(Oc2ccc(Br)cc2Br)c(Br)c1 | -0.573% (inactive) | –
36 | FC(F)C(F)(F)OCC(Cn1cncn1)c1ccc(Cl)cc1Cl (stereo not given) | -23.3% (inactive) | –
37 | COc1c2c(cc3c1OCO3)CCN(C)C2 | 9.3% (inactive) | –
38 | CCOP(=S)(OCC)SC(CCl)N1C(=O)c2ccccc2C1=O (stereo not given) | -1.47% (inactive) | –
39 | O=[N+]([O-])c1cc(C(F)(F)F)c(Cl)c([N+](=O)[O-])c1Nc1ncc(C(F)(F)F)cc1Cl | – | 6.92 µM (active)
40 | O=[N+]([O-])c1ccc(CCl)cc1 | -8.3% (inactive) | –
